PubChem BioAssay (NCATS)
Several values for one entry are separate records, joined by “and”; a condition that tells them apart may be missing. Equal entries are not always repeated. Inconclusive results are not listed. Activity calls are given as the source filed them. Calls follow the shape of the dose curve; as a rule, active = well fitted inhibition curve with a large enough effect; inconclusive = small, poorly fitted or top-dose-only effect; inactive = flat fitted curve, though single readings scatter.

Key:
CRL-7250 = normal cell line; test: Cytotoxic Profiling of Annotated Libraries Using Quantitative High-Throughput Screening (AID 1296008); settings: Five cell lines viability, CellTiter-Glo ATP luminescence, 48-72 h; max response: active compounds read low; as to max response: % is scaled to controls: 0 for no effect and ±100 for the full control effect
In short: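 Cells exposed to compounds for 48 or 72 hr at 37 degrees Celsius. Viability read as ATP-coupled luminescence with CellTiter-Glo after 10 min at room temperature.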

Dd2 = test: qHTS profiling for inhibitors of Plasmodium falciparum proliferation (AID 504749); settings: P. falciparum in erythrocytes, SYBR Green DNA, 72 h; series mostly up to 28.7 µM
In short: (§1)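 Readout was DNA-dye fluorescence from lysed cultures, ex 485/em 535 nm. Parasitized red cells had grown 72 h with compound; data scaled between 0.29 uM artemisinin and DMSO wells and corrected using vehicle-only plates.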

ECU = test: as above; settings: P. falciparum in erythrocytes, SYBR Green DNA, 72 h; series mostly up to 28.7 µM
In short: as §1

FAB9 = test: as above; settings: P. falciparum in erythrocytes, SYBR Green DNA, 72 h; series mostly up to 28.7 µM
In short: as §1

GB4 = test: as above; settings: P. falciparum in erythrocytes, SYBR Green DNA, 72 h; series mostly up to 28.7 µM
In short: as §1

HB3 = test: as above; settings: P. falciparum in erythrocytes, SYBR Green DNA, 72 h; series mostly up to 28.7 µM
In short: as §1

ICS = test: as above; settings: P. falciparum in erythrocytes, SYBR Green DNA, 72 h; series mostly up to 28.7 µM
In short: as §1

JCK = test: as above; settings: P. falciparum in erythrocytes, SYBR Green DNA, 72 h; series mostly up to 28.7 µM
In short: as §1

N140 = test: as above; settings: P. falciparum in erythrocytes, SYBR Green DNA, 72 h; series mostly up to 28.7 µM
In short: as §1

P93_24 = test: as above; settings: P. falciparum in erythrocytes, SYBR Green DNA, 72 h; series mostly up to 28.7 µM
In short: as §1

P94_40 = test: as above; settings: P. falciparum in erythrocytes, SYBR Green DNA, 72 h; series mostly up to 28.7 µM
In short: as §1

PAD = test: as above; settings: P. falciparum in erythrocytes, SYBR Green DNA, 72 h; series mostly up to 28.7 µM
In short: as §1

PC15 = test: as above; settings: P. falciparum in erythrocytes, SYBR Green DNA, 72 h; series mostly up to 28.7 µM
In short: as §1

PC26 = test: as above; settings: P. falciparum in erythrocytes, SYBR Green DNA, 72 h; series mostly up to 28.7 µM
In short: as §1

PC49 = test: as above; settings: P. falciparum in erythrocytes, SYBR Green DNA, 72 h; series mostly up to 28.7 µM
In short: as §1

SC27B = test: as above; settings: P. falciparum in erythrocytes, SYBR Green DNA, 72 h; series mostly up to 28.7 µM
In short: as §1

TAB109 = test: as above; settings: P. falciparum in erythrocytes, SYBR Green DNA, 72 h; series mostly up to 28.7 µM
In short: as §1

TAB113 = test: as above; settings: P. falciparum in erythrocytes, SYBR Green DNA, 72 h; series mostly up to 28.7 µM
In short: as §1

TAB165 = test: as above; settings: P. falciparum in erythrocytes, SYBR Green DNA, 72 h; series mostly up to 28.7 µM
In short: as §1

W2 = test: as above; settings: P. falciparum in erythrocytes, SYBR Green DNA, 72 h; series mostly up to 28.7 µM
In short: as §1
Also: nearly all actives have a fitted effect of over 60% in size.
Potency is read from the fitted curve at half-maximal effect.

Cc1ccccc1N1C(=O)c2cc(S(N)(=O)=O)c(Cl)cc2NC1C (centres undefined)
inactive: max response (CRL-7250) -4.5%

CN(C)c1nc(N(C)C)nc(N(C)C)n1
inactive: Potency (Dd2) | Potency (ECU) | Potency (FAB9) | Potency (GB4) | Potency (HB3) | Potency (ICS) | Potency (JCK) | Potency (N140) | Potency (P93_24) | Potency (P94_40) | Potency (PAD) | Potency (PC15) | Potency (PC26) | Potency (PC49) | Potency (SC27B) | Potency (TAB109) | Potency (TAB113) | Potency (TAB165) | Potency (W2) | max response (CRL-7250) -4.79% | outcome (CRL-7250)

Fc1ccc([C@@H]2CCNC[C@H]2COc2ccc3c(c2)OCO3)cc1
inactive: max response (CRL-7250) -5.94%

CN(C)C(=O)C(CCN1CCC(O)(c2ccc(Cl)cc2)CC1)(c1ccccc1)c1ccccc1
inactive: max response (CRL-7250) -63.2%

COc1ccc(C2CNC(=O)C2)cc1OC1CCCC1 (centres undefined)
inactive: max response (CRL-7250) -1.68% | outcome (CRL-7250)

Cc1ccc(-c2cc(C(F)(F)F)nn2-c2ccc(S(N)(=O)=O)cc2)cc1
active: Potency (ECU) 10 µM | Potency (GB4) 13.5 µM | Potency (PC26) 9.53 µM | Potency (W2) 6.75 µM
inactive: Potency (Dd2) | Potency (FAB9) | Potency (HB3) | Potency (JCK) | Potency (PC49) | max response (CRL-7250) -3.61% | outcome (CRL-7250)

C[C@H]1c2cccc(O)c2C(O)=C2C(=O)[C@]3(O)C(O)=C(C(N)=O)C(=O)[C@@H](N(C)C)[C@@H]3[C@@H](O)[C@@H]21
inactive: max response (CRL-7250) -2.19% | outcome (CRL-7250)

CCN1CCCC1CNC(=O)c1cc(S(=O)(=O)CC)c(N)cc1OC (centres undefined)
inactive: outcome (CRL-7250)

Cc1cn([C@H]2C=C[C@@H](CO)O2)c(=O)[nH]c1=O
inactive: Potency (Dd2) | Potency (ECU) | Potency (FAB9) | Potency (GB4) | Potency (HB3) | Potency (ICS) | Potency (JCK) | Potency (N140) | Potency (P93_24) | Potency (P94_40) | Potency (PAD) | Potency (PC15) | Potency (PC26) | Potency (PC49) | Potency (SC27B) | Potency (TAB109) | Potency (TAB113) | Potency (TAB165) | Potency (W2) | max response (CRL-7250) -12.9% and -2.54%

Cn1c(=O)c2c(ncn2C)n(C)c1=O
inactive: Potency (Dd2) | Potency (ECU) | Potency (FAB9) | Potency (GB4) | Potency (HB3) | Potency (ICS) | Potency (JCK) | Potency (N140) | Potency (P93_24) | Potency (P94_40) | Potency (PAD) | Potency (PC15) | Potency (PC26) | Potency (PC49) | Potency (SC27B) | Potency (TAB109) | Potency (TAB113) | Potency (TAB165) | Potency (W2) | max response (CRL-7250) 0.692% and -3.54%

COc1nc(C)nc(Cl)c1NC1=NCCN1
inactive: Potency (Dd2) | Potency (ECU) | Potency (FAB9) | Potency (GB4) | Potency (HB3) | Potency (ICS) | Potency (JCK) | Potency (N140) | Potency (P94_40) | Potency (PAD) | Potency (PC15) | Potency (PC26) | Potency (PC49) | Potency (SC27B) | Potency (TAB109) | Potency (TAB113) | Potency (TAB165) | Potency (W2) | max response (CRL-7250) -8.35%

NC(=O)NO
active: Potency (CRL-7250) 13.2 µM
inactive: Potency (Dd2) | Potency (ECU) | Potency (FAB9) | Potency (GB4) | Potency (HB3) | Potency (ICS) | Potency (JCK) | Potency (N140) | Potency (P93_24) | Potency (P94_40) | Potency (PAD) | Potency (PC15) | Potency (PC26) | Potency (PC49) | Potency (SC27B) | Potency (TAB109) | Potency (TAB113) | Potency (TAB165) | Potency (W2)

CN(CCOc1ccc(NS(C)(=O)=O)cc1)CCc1ccc(NS(C)(=O)=O)cc1
inactive: Potency (Dd2) | Potency (ECU) | Potency (FAB9) | Potency (GB4) | Potency (HB3) | Potency (ICS) | Potency (JCK) | Potency (N140) | Potency (P94_40) | Potency (PAD) | Potency (PC15) | Potency (PC26) | Potency (PC49) | Potency (SC27B) | Potency (TAB109) | Potency (TAB113) | Potency (TAB165) | Potency (W2) | outcome (CRL-7250)

NCCc1cnc[nH]1
inactive: Potency (Dd2) | Potency (ECU) | Potency (FAB9) | Potency (GB4) | Potency (HB3) | Potency (ICS) | Potency (JCK) | Potency (N140) | Potency (P93_24) | Potency (P94_40) | Potency (PC15) | Potency (PC26) | Potency (SC27B) | Potency (TAB109) | Potency (TAB113) | Potency (TAB165) | Potency (W2) | outcome (CRL-7250)

COc1ccc2[nH]cc(CCNC(C)=O)c2c1
inactive: Potency (Dd2) | Potency (ECU) | Potency (FAB9) | Potency (GB4) | Potency (HB3) | Potency (ICS) | Potency (JCK) | Potency (N140) | Potency (P93_24) | Potency (P94_40) | Potency (PAD) | Potency (PC15) | Potency (PC26) | Potency (PC49) | Potency (SC27B) | Potency (TAB109) | Potency (TAB113) | Potency (TAB165) | Potency (W2) | max response (CRL-7250) -2.01% and -27.6%

CN(C)C(=N)N=C(N)N
inactive: Potency (Dd2) | Potency (ECU) | Potency (FAB9) | Potency (HB3) | Potency (ICS) | Potency (JCK) | Potency (N140) | Potency (P93_24) | Potency (P94_40) | Potency (PAD) | Potency (PC15) | Potency (PC49) | Potency (SC27B) | Potency (TAB109) | Potency (TAB113) | Potency (TAB165) | Potency (W2) | outcome (CRL-7250)

CN1C(C(=O)Nc2ccccn2)=C(O)c2ccccc2S1(=O)=O
inactive: Potency (Dd2) | Potency (ECU) | Potency (FAB9) | Potency (GB4) | Potency (HB3) | Potency (ICS) | Potency (JCK) | Potency (N140) | Potency (P93_24) | Potency (P94_40) | Potency (PAD) | Potency (PC15) | Potency (PC26) | Potency (PC49) | Potency (SC27B) | Potency (TAB109) | Potency (TAB113) | Potency (TAB165) | Potency (W2) | max response (CRL-7250) -1.73% and 2.62%
